Data from PubChem BioAssay (EPA / NIEHS).
Some structures have more than one record in an assay (separate samples or runs), and their calls can disagree. Active and inactive are the calls of the source. Rule for the calls: active = hit-call score of the fitted dose curve at least 0.9, where 1 is the maximum; inactive = score below 0.9.

How the values were obtained:
[1] = read-out: Interleukin-8 (IL8), CXCL8 (gene 3576); assay: BSK_KF3CT_IL8: BioMAP Diversity Plus: KF3CT Assay for Interleukin-8 (IL8) Biomarker Activity (AID 2284254); details: primary human keratinocytes with fibroblasts
Method in brief: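 Human keratinocyte/foreskin fibroblast co-culture dosed 24 h; IL-8 measured by ELISA relative to DMSO. Parallel cultures stained with SRB for total protein to flag cytotoxicity.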

[2] = read-out: Macrophage Inflammatory Protein-1 Alpha (MIP1a), CCL3 (gene 6348); assay: BSK_IMphg_MIP1a: BioMAP Diversity Plus: IMphg Assay for Macrophage Inflammatory Protein-1 Alpha (MIP1a) Biomarker Activity (AID 2284255); details: primary human endothelial cells with macrophages
Method in brief: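 Co-culture of human venular endothelial cells and macrophages exposed to compounds for 24 h; MIP-1a measured by ELISA relative to DMSO. Cytotoxicity assessed in parallel cultures by sulforhodamine B total-protein staining at 560 nm.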

[3] = read-out: Plasminogen activator inhibitor-1 (PAI1), SERPINE1 (gene 5054); assay: BSK_MyoF_PAI1: BioMAP Diversity Plus: MyoF Assay for Plasminogen activator inhibitor-1 (PAI1) Biomarker Activity (AID 2284256); details: primary human lung fibroblasts;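 note: PAI-1 read 24 h after compound addition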
Method in brief: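 Primary human lung fibroblasts treated with chemical for 24 h; PAI-1 levels quantified by ELISA relative to DMSO. Cytotoxicity was assessed in parallel cultures by SRB total-protein staining (0.1% SRB after 10% TCA fixation, 560 nm).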

[4] = read-out: CD69, CD69 (gene 969); assay: BSK_IMphg_CD69: BioMAP Diversity Plus: IMphg Assay for CD69 Biomarker Activity (AID 2284257); details: primary human endothelial cells with macrophages
Method in brief: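 Human venular endothelial cells co-cultured with macrophages; CD69 quantified by ELISA 24 h after compound addition. Activity fitted in the positive direction relative to DMSO baseline; cytotoxicity tracked in parallel cultures via SRB total-protein staining.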

[5] = read-out: Eotaxin 3, CCL26 (gene 10344); assay: BSK_BF4T_Eotaxin3: BioMAP Diversity Plus: BF4T Assay for Eotaxin 3 Biomarker Activity (AID 2284258); details: primary human bronchial epithelial cells with fibroblasts
Method in brief: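 Co-culture of human bronchial epithelial cells and dermal fibroblasts, exposed to chemicals for 24 h versus DMSO. Eotaxin-3 quantified by ELISA; cytotoxicity checked in parallel cultures by sulforhodamine B total-protein staining.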

[6] = read-out: Monocyte Chemoattractant Protein-1 (MCP1), CCL2 (gene 6347); assay: BSK_BF4T_MCP1: BioMAP Diversity Plus: BF4T Assay for Monocyte Chemoattractant Protein-1 (MCP1) Biomarker Activity (AID 2284259); details: primary human bronchial epithelial cells with fibroblasts
Method in brief: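 Co-culture of bronchial epithelial cells and dermal fibroblasts dosed with chemical; MCP-1 measured by ELISA 24 h later. Activity fitted in positive direction versus DMSO; cytotoxicity checked by SRB staining in parallel cultures.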

[7] = read-out: Intercellular Adhesion Molecule 1 (ICAM1), ICAM1 (gene 3383); assay: BSK_BF4T_ICAM1: BioMAP Diversity Plus: BF4T Assay for Intercellular Adhesion Molecule 1 (ICAM1) Biomarker Activity (AID 2284260); details: primary human bronchial epithelial cells with fibroblasts
Method in brief: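 Co-culture of human bronchial epithelial cells and dermal fibroblasts exposed 24 h to chemical; cell-surface ICAM-1 quantified by ELISA. Parallel SRB total-protein staining assessed cytotoxicity; activity fitted relative to DMSO.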

[8] = read-out: Interleukin-8 (IL8), CXCL8 (gene 3576); assay: BSK_MyoF_IL8: BioMAP Diversity Plus: MyoF Assay for Interleukin-8 (IL8) Biomarker Activity (AID 2284261); details: primary human lung fibroblasts
Method in brief: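 Human lung fibroblast (MyoF system) cultures dosed for 24 h, then IL-8 measured by ELISA. Response taken relative to DMSO; parallel SRB total-protein staining for cytotoxicity.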

[9] = read-out: CD90, THY1 (gene 7070); assay: BSK_BF4T_CD90: BioMAP Diversity Plus: BF4T Assay for CD90 Biomarker Activity (AID 2284262); details: primary human bronchial epithelial cells with fibroblasts
Method in brief: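 Co-culture of human bronchial epithelial cells and dermal fibroblasts, 24 h compound exposure. Cell-surface CD90 measured by ELISA relative to DMSO; parallel SRB total-protein staining for cytotoxicity.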

[10] = read-out: Interleukin-8 (IL8), CXCL8 (gene 3576); assay: BSK_BF4T_IL8: BioMAP Diversity Plus: BF4T Assay for Interleukin-8 (IL8) Biomarker Activity (AID 2284263); details: primary human bronchial epithelial cells with fibroblasts
Method in brief: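 Human bronchial epithelial cells with dermal fibroblasts co-culture; IL-8 measured by ELISA 24 hours after dosing, fitted vs DMSO. Cytotoxicity tracked in parallel cultures by SRB total-protein staining.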

[11] = read-out: Interleukin-1 alpha (IL1a), IL1A (gene 3552); assay: BSK_BF4T_IL1a: BioMAP Diversity Plus: BF4T Assay for Interleukin-1 alpha (IL1a) Biomarker Activity (AID 2284264); details: primary human bronchial epithelial cells with fibroblasts
Method in brief: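 Human bronchial epithelial cells co-cultured with dermal fibroblasts, dosed and read at 24 h. Secreted/surface IL-1α quantified by ELISA; gain-of-signal fitted relative to DMSO baseline. Parallel SRB total-protein staining tracked cytotoxicity.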

[12] = read-out: Decorin, DCN (gene 1634); assay: BSK_MyoF_Decorin: BioMAP Diversity Plus: MyoF Assay for Decorin Biomarker Activity (AID 2284265); details: primary human lung fibroblasts
Method in brief: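 Human lung fibroblast cultures were dosed for 24 h, and decorin was then measured by ELISA. Parallel cultures were stained with sulforhodamine B for total protein as a cytotoxicity check. Gain of signal was fitted relative to DMSO.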

[13] = read-out: KRT18 (gene 3875); assay: BSK_BF4T_Keratin818: BioMAP Diversity Plus: BF4T Assay for Keratin 818 Biomarker Activity (AID 2284266); details: primary human bronchial epithelial cells with fibroblasts
Method in brief: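 Co-culture of human bronchial epithelial cells and dermal fibroblasts, chemical exposure 24 h. Keratin 8/18 measured by ELISA; positive-direction fit vs DMSO. SRB total protein run in parallel cultures for cytotoxicity.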

[14] = BSK_MyoF_SRB: Viability Assessment in the BioMAP Diversity Plus: MyoF Assay (AID 2284267); details: primary human lung fibroblasts;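 note: total protein by SRB absorbance in parallel cultures as cytotoxicity measure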
Method in brief: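 Human lung fibroblasts dosed with chemical and assessed 24 h later for overt cytotoxicity in parallel cultures. Total protein quantified by sulforhodamine B staining (0.1% SRB after 10% TCA fixation), read at 560 nm, analysed in positive direction versus DMSO baseline.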

[15] = read-out: Matrix Metallopeptidase 1 (MMP1), MMP1 (gene 4312); assay: BSK_MyoF_MMP1: BioMAP Diversity Plus: MyoF Assay for Matrix Metallopeptidase 1 (MMP1) Biomarker Activity (AID 2284268); details: primary human lung fibroblasts
Method in brief: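 Human lung fibroblast primary cells; MMP1 measured by ELISA 24 h after dosing, fitted in the positive direction relative to DMSO. Parallel SRB staining (0.1%, after 10% TCA fixation, 560 nm) assesses overt cytotoxicity.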

[16] = read-out: TIMP metallopeptidase inhibitor 1 (TIMP1), TIMP1 (gene 7076); assay: BSK_MyoF_TIMP1: BioMAP Diversity Plus: MyoF Assay for TIMP metallopeptidase inhibitor 1 (TIMP1) Biomarker Activity (AID 2284269); details: primary human lung fibroblasts
Method in brief: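 ELISA quantified TIMP-1 levels after 24 h dosing of primary human lung fibroblasts, with DMSO as baseline. Parallel SRB total protein staining (0.1% SRB after TCA fixation, 560 nm) flagged overt cytotoxicity.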

[17] = read-out: Matrix Metallopeptidase 1 (MMP1), MMP1 (gene 4312); assay: BSK_BF4T_MMP1: BioMAP Diversity Plus: BF4T Assay for Matrix Metallopeptidase 1 (MMP1) Biomarker Activity (AID 2284270); details: primary human bronchial epithelial cells with fibroblasts
Method in brief: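 Co-culture of human bronchial epithelial cells and dermal fibroblasts; MMP-1 levels measured by ELISA 24 hours after chemical dosing, relative to DMSO. Cytotoxicity checked in parallel cultures by SRB total-protein staining.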

[18] = read-out: Tissue plasminogen activator (tPA), PLAT (gene 5327); assay: BSK_BF4T_tPA: BioMAP Diversity Plus: BF4T Assay for Tissue plasminogen activator (tPA) Biomarker Activity (AID 2284272); details: primary human bronchial epithelial cells with fibroblasts
Method in brief: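 tPA level quantified by ELISA at 24 h post-treatment in bronchial epithelial/dermal fibroblast co-cultures, gain of signal scored against DMSO baseline. Parallel cultures stained with 0.1% SRB (560 nm) to flag overt cytotoxicity.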

[19] = read-out: Plasminogen Activator Inhibitor-1 (PAI1), SERPINE1 (gene 5054); assay: BSK_BF4T_PAI1: BioMAP Diversity Plus: BF4T Assay for Plasminogen Activator Inhibitor-1 (PAI1) Biomarker Activity (AID 2284273); details: primary human bronchial epithelial cells with fibroblasts
Method in brief: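 Co-culture of human bronchial epithelial cells and dermal fibroblasts exposed to compound for 24 h. PAI-1 measured by ELISA; activity fitted in positive direction versus DMSO. Parallel SRB staining assessed overt cytotoxicity.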

[20] = read-out: Matrix Metallopeptidase 3 (MMP3), MMP3 (gene 4314); assay: BSK_BF4T_MMP3: BioMAP Diversity Plus: BF4T Assay for Matrix Metallopeptidase 3 (MMP3) Biomarker Activity (AID 2284271); details: primary human bronchial epithelial cells with fibroblasts
Method in brief: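 Co-culture of human bronchial epithelial cells and dermal fibroblasts dosed 24 h; MMP-3 measured by ELISA, positive-direction fit versus DMSO. Cytotoxicity tracked by SRB total-protein staining (560 nm) in parallel cultures.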

## FC(F)(F)C(F)(F)C(F)(F)C(F)(F)CCI
[1]
  outcome: inactive
[2]
  outcome: inactive
[3]
  outcome: inactive
[4]
  outcome: inactive
[5]
  outcome: inactive
[6]
  AC50: 7.18 µM (active)
  outcome: inactive
[7]
  outcome: inactive
[8]
  AC50: 5.95 µM (active)
  outcome: inactive
[9]
  outcome: inactive
[10]
  outcome: inactive
[11]
  outcome: inactive
[12]
  outcome: inactive
[13]
  outcome: inactive
[14]
  outcome: inactive
[15]
  outcome: inactive
[16]
  outcome: inactive
[17]
  outcome: inactive
[18]
  outcome: inactive

## FC1CC(F)(F)C(F)(F)C1(F)F (stereo unspecified)
[1]
  outcome: inactive
[2]
  outcome: inactive
[3]
  outcome: inactive
[4]
  outcome: inactive
[5]
  outcome: inactive
[6]
  outcome: inactive
[7]
  outcome: inactive
[8]
  outcome: inactive
[9]
  outcome: inactive
[10]
  outcome: inactive
[11]
  outcome: inactive
[12]
  outcome: inactive
[13]
  outcome: inactive
[14]
  outcome: inactive
[15]
  outcome: inactive
[16]
  outcome: inactive
[17]
  outcome: inactive
[18]
  outcome: inactive
[19]
  outcome: inactive

## O=S(=O)(O)C(F)(F)C(F)(F)C(F)(F)C(F)(F)C(F)(F)C(F)(F)C(F)(F)F
[1]
  outcome: inactive
[2]
  outcome: inactive
[3]
  outcome: inactive
[4]
  outcome: inactive
[5]
  outcome: inactive
[6]
  outcome: inactive
[8]
  outcome: inactive
[9]
  outcome: inactive
[10]
  AC50: 10.4 µM (active)
  outcome: inactive
[11]
  outcome: inactive
[12]
  outcome: inactive
[13]
  outcome: inactive
[14]
  outcome: inactive
[15]
  outcome: inactive
[16]
  outcome: inactive
[17]
  outcome: inactive
[18]
  outcome: inactive

## CCO[Si](CCC(F)(F)C(F)(F)C(F)(F)C(F)(F)C(F)(F)C(F)(F)F)(OCC)OCC
[1]
  outcome: inactive
[2]
  outcome: inactive
[3]
  outcome: inactive
[4]
  AC50: 0.26 µM (active)
  outcome: inactive
[5]
  outcome: inactive
[6]
  outcome: inactive
[8]
  outcome: inactive
[9]
  outcome: inactive
[10]
  outcome: inactive
[11]
  outcome: inactive
[12]
  outcome: inactive
[13]
  outcome: inactive
[14]
  outcome: inactive
[15]
  outcome: inactive
[16]
  outcome: inactive
[17]
  outcome: inactive
[20]
  outcome: inactive
[18]
  outcome: inactive

## CCCCCCOC(=O)c1ccccc1O
[1]
  outcome: inactive

## Cc1ccc(S(=O)(=O)OCC(F)(F)C(F)(F)C(F)(F)C(F)(F)C(F)(F)C(F)F)cc1
[1]
  outcome: inactive
[2]
  outcome: inactive
[3]
  outcome: inactive
[4]
  outcome: inactive
[5]
  outcome: inactive
[6]
  AC50: 7.88 µM (active)
  outcome: inactive
[8]
  outcome: inactive
[9]
  outcome: inactive
[10]
  outcome: inactive
[11]
  outcome: inactive
[12]
  outcome: inactive
[13]
  outcome: inactive
[14]
  outcome: inactive
[15]
  outcome: inactive
[16]
  outcome: inactive
[17]
  outcome: inactive
[20]
  outcome: inactive
[18]
  outcome: inactive
